# Test results from the supplement of paper PMC8975748.
# Structures can show the parent of a compound that is named as a salt.
# System: Saccharomyces cerevisiae BY4741 SeMeCo community
# Experiment: z-score of subpopulation abundance vs DMSO median, subpopulation auxotrophic for U; higher = larger share of this subpopulation than in DMSO controls
# Conditions: 10 µM; 24 h; SM minimal medium; subpopulation (auxotrophy): U
# Description: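 Fluorescent four-plasmid SeMeCo (self-establishing metabolically cooperating S. cerevisiae BY4741 community; plasmids pH-mRuby2, pL-mWasabi, pU-eCFP, pM-TagRFP657) was grown 24 h in minimal SM medium with each Selleck FDA-approved drug at 10 µM in 384-well plates. Cells were fixed and imaged by high-content confocal microscopy. For each auxotrophic subpopulation (and the prototroph), a z-score gives the deviation from the DMSO vehicle-control population median.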
row,SMILES,z-score of subpopulation abundance
1,C#C[C@]1(O)CC[C@H]2[C@@H]3CCc4cc(OC5CCCC5)ccc4[C@H]3CC[C@@]21C [Quinestrol],-0.2
2,CC1(C)S[C@@H]2[C@H](NC(=O)[C@H](N)c3ccccc3)C(=O)N2[C@H]1C(=O)O [Ampicillin sodium],0.29
3,OCCN1CCN(CC/C=C2/c3ccccc3Sc3ccc(C(F)(F)F)cc32)CC1 [Flupenthixol dihydrochloride],-0.72
4,O=C1CC2(CCCC2)CC(=O)N1CCCCN1CCN(c2ncccn2)CC1 [Buspirone HCl],0.5
5,CC1(C)[C@H](C(=O)O)N2C(=O)C[C@H]2S1(=O)=O [Sulbactam sodium],1.59
6,O=C(O)CCCCCCCC(=O)O [Azelaic acid],0.62
7,CN(C)CCC=C1c2ccccc2C(C)(C)c2ccccc21 [Melitracen hydrochloride],-0.05
8,CO[C@@H]1[C@H](OC(=O)/C=C/C=C/C=C/C=C/C(=O)O)CC[C@]2(CO2)[C@H]1[C@@]1(C)O[C@@H]1CC=C(C)C [Fumagillin],0.58
9,CC1=C[C@H]2C(=O)O[C@H]3C[C@@H](C/C=C(\C)C[C@@H](C)/C=C/C=C4\CO[C@H](/C1=N\O)[C@@]42O)O[C@@]1(CC[C@H](C)[C@@H](C)O1)C3.CC[C@H]1O[C@]2(CC[C@@H]1C)C[C@@H]1C[C@@H](C/C=C(\C)C[C@@H](C)/C=C/C=C3\CO[C@@H]4/C(=N\O)C(C)=C[C@@H](C(=O)O1)[C@]34O)O2 [Milbemycin Oxime],-0.74
10,COc1cc(O)c(C(=O)Nc2nc(C(=O)NCCN(C(C)C)C(C)C)cs2)cc1OC [Acotiamide hydrochloride],0.89
11,CN(C)CCCN1c2ccccc2CCc2ccc(Cl)cc21 [Clomipramine HCl],1.4
12,C/C=C1\[C@H]2C=C(C)C[C@]1(N)c1ccc(=O)[nH]c1C2 [(-)-Huperzine A (HupA)],0.2
13,C[C@@H](NCCCc1cccc(C(F)(F)F)c1)c1cccc2ccccc12 [Cinacalcet HCl],-1.21
14,CN[C@@H]1[C@@H](O)[C@@H](O[C@@H]2[C@@H](O)[C@H](O[C@H]3O[C@H](CN)[C@@H](O)[C@H](O)[C@H]3O)[C@@H](N)C[C@H]2NC(=O)[C@@H](O)CN)OC[C@]1(C)O [Isepamicin Sulphate],1.4
15,CCCCNc1ccc(C(=O)OCCN(C)C)cc1 [Tetracaine HCl],0.72
16,CCCN1CCCC[C@H]1C(=O)Nc1c(C)cccc1C [Ropivacaine],-0.73
17,OCc1ccccc1O[C@@H]1O[C@H](CO)[C@@H](O)[C@H](O)[C@H]1O [Salicin],-0.42
18,Cc1cccc(C)c1NC(=O)C1CCCCN1C (stereo not given) [Mepivacaine HCl],1.52
19,O=C([O-])CC(O)(CC(=O)[O-])C(=O)[O-].O=C([O-])CC(O)(CC(=O)[O-])C(=O)[O-].[Bi+3].[K+].[K+].[K+].[K+].[K+] [Bismuth Subcitrate Potassium],-0.49
20,COc1cc2c(cc1OC)C(=O)C(CC1CCN(Cc3ccccc3)CC1)C2 (stereo not given) [Donepezil],-1.17

row,SMILES,z-score of subpopulation abundance
1,Cc1nc(NC(=O)N2CCC[C@H]2C(N)=O)sc1-c1ccnc(C(C)(C)C(F)(F)F)c1 [Alpelisib (BYL719)],0.93
2,COc1cc(/C=C/C(=O)N2CCN(CC(=O)N3CCCC3)CC2)cc(OC)c1OC [Cinepazide maleate],1.16
3,CO/N=C(\C(=O)N[C@@H]1C(=O)N2C(C(=O)O)=CCS[C@H]12)c1csc(N)n1 [Ceftizoxime],-0.63
4,O=S1(=O)CCN(CN2CCS(=O)(=O)NC2)CN1 [Taurolidine],0.64
5,C1N2CN3CN1CN(C2)C3 [Methenamine],0.59
6,CCN1CCN(C(=O)N[C@@H](C(=O)N[C@@H]2C(=O)N3C(C(=O)O)=C(CSc4nnnn4C)CS[C@H]23)c2ccc(O)cc2)C(=O)C1=O [Cefoperazone],-0.72
7,C[C@@H](O)[C@H]1C(=O)N2C(C(=O)[O-])=C(SC3Cn4cnc[n+]4C3)[C@H](C)[C@H]12 (stereo not given in full) [Biapenem],-0.12
8,C/C(=C\C(=O)OCCCCCCCCC(=O)O)C[C@@H]1OC[C@H](C[C@@H]2O[C@H]2[C@@H](C)[C@H](C)O)[C@@H](O)[C@H]1O [Mupirocin calcium],1.26
9,O=C(O)CCC(=O)OC[C@@H](NC(=O)C(Cl)Cl)[C@H](O)c1ccc([N+](=O)[O-])cc1 [Chloramphenicol sodium succinate],-0.91
10,CC(C)NC(=N)NC(=N)Nc1ccc(Cl)cc1 [Proguanil],1.07
11,NC[C@H]1O[C@H](O[C@H]2[C@H](O[C@@H]3O[C@H](CO)[C@@H](O)[C@H]3O)[C@@H](O)[C@H](N)C[C@@H]2N)[C@H](N)[C@@H](O)[C@@H]1O [Ribostamycin Sulfate],0.39
12,O=C1Nc2ccccc2C1=O [Isatin],0.43
13,CC[C@H]1OC(=O)C[C@@H](O)[C@H](C)[C@@H](O[C@@H]2O[C@H](C)[C@@H](O)[C@H](N(C)C)[C@H]2O)[C@@H](CCN2C[C@H](C)C[C@H](C)C2)C[C@@H](C)C(=O)/C=C/C(C)=C/[C@@H]1CO[C@@H]1O[C@H](C)[C@@H](O)[C@@H](OC)[C@H]1OC [Tilmicosin phosphate],-0.3
14,N#Cc1ccc2[nH]cc(CCCCN3CCN(c4ccc5oc(C(N)=O)cc5c4)CC3)c2c1 [Vilazodone HCl],-0.4
15,CCCCN1CCCCC1C(=O)Nc1c(C)cccc1C (stereo not given) [Bupivacaine HCl],0.36
16,CC1(C)S[C@@H]2[C@H](NC(=O)[C@H](N)c3ccccc3)C(=O)N2[C@H]1C(=O)OCOC(=O)[C@@H]1N2C(=O)C[C@H]2S(=O)(=O)C1(C)C [Sultamicillin Tosylate],0.67
17,Nc1ccc(S(=O)(=O)Nc2ncccn2)cc1 [Sodium sulfadiazine],0.32
18,O=C1CN(/N=C/c2ccc([N+](=O)[O-])o2)C(=O)N1 [Nitrofurantoin],-0.25
19,CCC(=O)NS(=O)(=O)c1ccc(-c2c(-c3ccccc3)noc2C)cc1 [Parecoxib],-0.29
20,C#CCN(C)Cc1ccccc1 [Pargyline hydrochloride],0.56
